The panel holds about 83,000 compounds, 20% with a hit somewhere; the sample as a whole holds those more often.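 Testing used 96-well plates and a 48-hour single-concentration exposure. Example: -40 means 40% of the starting cells died.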 Active and inactive are the calls of the source. Rule for the calls: active = growth percent below 10; inactive = the rest.
Assays:
Test in all cases: NCI-60 one-dose screen, 48 h (100 = growth as untreated, 0 = no growth, -100 = all killed)
Conditions in all cases: 10 µM unless noted
[1] = system: SR leukemia
[2] = system: RPMI-8226 leukemia
[3] = system: OVCAR-8 ovarian
[4] = system: OVCAR-5 ovarian
[5] = system: OVCAR-4 ovarian
[6] = system: SK-OV-3 ovarian
[7] = system: IGROV1 ovarian
[8] = system: OVCAR-3 ovarian
[9] = system: HS 578T breast
[10] = system: NCI/ADR-RES ovarian

Measured: growth

CCOc1nc(-c2ccccc2)cc2c(O)c(C(=O)N/N=C/c3ccccc3)[nH]c(=O)c12
inactive: [1] 95.2% | [2] 97.6% | [3] 106% | [4] 111% | [5] 119% | [6] 109% | [7] 36% | [8] 103% | [9] 104% | [10] 104%

CCCCC1=C(P(=O)(O)O)N[C@H](C(=O)O)CS1
inactive: [1] 96.4% | [2] 99.7% | [3] 95.5% | [4] 94.4% | [5] 91.3% | [6] 80.7% | [7] 94.3% | [8] 106% | [9] 109% | [10] 108%

N#Cc1nc(-c2ccc(F)cc2)oc1S(=O)(=O)N1CCCCC1
inactive: [2] 49.4% | [3] 58.3% | [4] 95.9% | [5] 57.4% | [6] 104% | [7] 59.6% | [9] 95.6% | [10] 97.7%
active: [1] 1.55% | [8] -54.5%

CCOC(=O)c1cc(C(=O)c2cc(OC)c(OC)c(OC)c2)n2ncccc12
inactive: [1] 18.3% | [2] 19.3% | [3] 30.4% | [4] 63.1% | [5] 62.4% | [6] 26.4% | [7] 47.2% | [9] 31.1%
active: [8] -15.2% | [10] 3.34%

O=C(O)CCCN1C(=O)/C(=C/c2cn(-c3ccccc3)nc2-c2ccc([N+](=O)[O-])cc2)SC1=S
inactive: [1] 33.3% | [2] 46.8% | [3] 44.4% | [4] 94.3% | [5] 64% | [6] 59.1% | [7] 58.3% | [8] 61.6% | [9] 63.6% | [10] 43.5%

Cc1nc2sc(C(=O)Nc3cccc(Br)c3)c(N)c2cc1C(O)c1ccccc1 (stereo not given)
active: [8] 8.16%
inactive: [1] 13.4% | [2] 11.1% | [3] 20.8% | [4] 57% | [5] 70.5% | [6] 35.6% | [7] 32.1% | [9] 21% | [10] 11.7%

CCc1ncnc2c1ccn2C(C)c1ccc(OC)c(F)c1 (stereo not given)
inactive: [1] 16.5% | [2] 37.2% | [3] 49.2% | [4] 88.1% | [5] 54.9% | [6] 53.6% | [7] 54.9% | [8] 34.8% | [9] 69.2% | [10] 44.6%

O=C1C(Cl)=C(Nc2ccc(S(=O)(=O)N3CCOCC3)cc2)C(=O)c2ccccc21
active: [1] -3.16%
inactive: [2] 21.2% | [3] 70% | [4] 38.1% | [5] 86% | [6] 81.3% | [7] 62.5% | [8] 72.8% | [9] 79.2% | [10] 90%

O=C(Nc1ccc(Oc2cccc(F)c2)c(Cl)c1)c1cccnc1
active: [8] 6.97%
inactive: [1] 23.8% | [2] 15.8% | [3] 34.6% | [4] 72.6% | [5] 46.2% | [6] 30% | [7] 41.8% | [9] 31.3% | [10] 13.9%

O=[N+]([O-])c1cccc(-c2nc3cc4nc5ccccc5[nH]c4cc3n2)c1
inactive: [1] 93.4% | [2] 101% | [3] 98.2% | [4] 111% | [5] 98.3% | [6] 102% | [7] 99.1% | [8] 98.7% | [9] 109% | [10] 101%

COc1ccc(-c2cc(-c3cc(OC)c(OC)c(OC)c3)c(C#N)c(=O)n2CCCCC(=O)NO)cc1
inactive: [1] 13.3% | [2] 35.9% | [3] 42.4% | [4] 76.6% | [5] 67% | [6] 87.1% | [7] 60.2% | [8] 62.1% | [9] 45% | [10] 38.8%

COc1c(C(=O)Nc2ccc(C)c(Br)c2)ccc2ccccc12
inactive: [1] 54.3% | [2] 95.7% | [3] 99.3% | [4] 92.2% | [5] 82.9% | [6] 97.9% | [7] 94.3% | [8] 107% | [9] 85.5% | [10] 84.6%

COCCn1cc(-c2csc(-c3cn(C)c4ccc(Br)cc34)n2)c2cccnc21
inactive: [1] 31.3% | [2] 60.7% | [3] 56.3% | [4] 68.3% | [5] 71% | [6] 71.9% | [7] 80.2% | [8] 80.3% | [9] 63% | [10] 60%

COc1ccc(/C=C/C(=O)c2ccc(Nc3ccnc4cc(Cl)ccc34)cc2)cc1
inactive: [3] 97.9% | [4] 89.2% | [5] 96.6% | [6] 111% | [7] 93.7% | [8] 118% | [9] 106% | [10] 83.6%
active: [1] -72.4% | [2] -32%

C=C1C(=O)O[C@H]2[C@H]1CC/C(COC(=O)c1cc3ccccc3s1)=C\CC[C@@]1(C)O[C@@H]21
inactive: [6] 85.3%
active: [1] -1.95% | [2] -25.3% | [3] -12% | [4] -57.3% | [5] -62% | [7] -66% | [8] -69% | [9] -17.7% | [10] 1.73%

COc1ccc(NC2=C(I)C(=O)c3ncccc3C2=O)cc1
active: [1] 6.66% | [2] 4.44% | [3] 8.5% | [4] -62.8% | [5] -88.3% | [7] -43.9% | [8] -10.1% | [9] -15.9% | [10] 0.698%
inactive: [6] 50%

CN(C)CCNC(=O)c1ccc(-c2nc3ccc4[nH]ncc4c3c3c2C2CCC3C2)cc1 (stereo not given)
inactive: [3] 20.8% | [4] 96% | [5] 48.6% | [7] 16.4% | [8] 20.9% | [10] 77.7%
active: [1] 1.91% | [2] -5.84% | [6] 1.15% | [9] 9.56%

C#CCNC(=O)[C@H](CC)[C@H]1CC[C@H](C)[C@H]([C@@H](C)[C@H](O)[C@H](C)C(=O)[C@H](CC)C2O[C@]3(C=CC(=O)[C@]4(CC[C@@](C)([C@H]5CC[C@](O)(CC)[C@H](C)O5)O4)O3)[C@H](C)C[C@@H]2C)O1 (stereo not given in full)
inactive: [1] 13.5% | [2] 25.3% | [3] 66.8% | [4] 68.7% | [5] 13.9% | [6] 68.2% | [7] 48.5% | [9] 35% | [10] 14.7%
active: [8] -23.5%

O=C1NC(=O)C(Cc2ccc(OCc3ccc(-c4ccc(Cl)cc4Cl)cc3)cc2)S1 (stereo not given)
inactive: [1] 29.3% | [2] 38.5% | [3] 42.6% | [4] 80.6% | [5] 47.4% | [6] 61.8% | [7] 52.2% | [8] 65.7% | [9] 65.1% | [10] 22.7%

Cc1ccc(C[P+](c2ccccc2)(c2ccccc2)c2ccccc2)cc1
active: [1] -3.87% | [2] -17.6% | [4] 7.45% | [5] 1.45% | [6] 6.84% | [8] 5.95% | [9] 8.62%
inactive: [3] 15.6% | [7] 18.7% | [10] 93.5%

CCOC(=O)c1cc2c(n1C)-c1nc(NC(C)=O)sc1CCC2
inactive: [1] 72.6% | [2] 79% | [3] 71.2% | [4] 117% | [5] 80.4% | [6] 76.1% | [7] 69.2% | [8] 85.7% | [9] 60.5% | [10] 85.1%

O=C1NC(=C(Cl)Cl)/C(=N\S(=O)(=O)NCc2ccccc2)N1
inactive: [1] 65.3% | [2] 75.6% | [3] 94.6% | [4] 98.4% | [5] 108% | [6] 97.1% | [7] 102% | [8] 105% | [9] 122% | [10] 109%

O=S(=O)(Nc1cc(Cl)ccc1Cl)c1ccc(-c2cnc(C3CC3)o2)cc1
active: [8] 5.34% | [9] -2.43%
inactive: [1] 16.5% | [2] 31% | [3] 56.2% | [4] 72.1% | [5] 52.5% | [6] 52% | [7] 39.3% | [10] 26%

O=C(/C=C/c1ccco1)Nc1ncc(Cc2cccc(C(F)(F)F)c2)s1
inactive: [2] 12.4% | [4] 30.3% | [6] 16.9%
active: [1] 9.93% | [3] 8.79% | [5] 4.64% | [7] 4.48% | [8] -33.3% | [9] 0.428% | [10] -4.7%

Nc1nc2ccc(-c3nc4ccc5[nH]ncc5c4c4c3CCCC4)cc2s1
inactive: [1] 95.9% | [2] 115% | [3] 100% | [4] 105% | [5] 107% | [6] 94.4% | [7] 102% | [8] 110% | [9] 99.7% | [10] 103%

C#COc1cccc(Nc2c(C#N)cnc3ncc(NC(=O)CCl)cc23)c1
inactive: [1] 10.2% [6.25 µM] | [3] 32.2% [6.25 µM] | [4] 42.9% [6.25 µM] | [5] 54.5% [6.25 µM] | [6] 60.4% [6.25 µM] | [7] 14.1% [6.25 µM] | [9] 66.8% [6.25 µM] | [10] 76.5% [6.25 µM]
active: [2] -18.2% [6.25 µM] | [8] 7.58% [6.25 µM]

— PubChem BioAssay (NCI)
